Results from PubChem BioAssay (Tox21).
Inconclusive results are not listed. The source made the active and inactive calls. Calls come from the whole dose curve; as a rule, active = well fitted cell-killing curve with a large enough effect in the repeat runs; inconclusive = weak or mixed curves, or effect the other way; inactive = flat fitted curve, though single readings scatter.

Experiment: qHTS assay to identify small molecule antagonists of the estrogen receptor alpha (ER-alpha) signaling pathway using the BG1 cell line in the presence of 0.1 nM 17-beta-estradiol - cell viability counter screen (AID 1259241); note: nearly all actives have a fitted effect of over 40% in size
Conditions: VM7Luc4E2 (BG1) viability, CellTiter-Fluor protease, 22 h, 0.1 nM estradiol agonist added; series mostly up to 92.4 µM
Text: National Center for Advancing Translational Sciences [NCATS]
NIH Chemical Genomics Center [NCGC]
U.S. Environmental Protection Agency [EPA]
National Institutes of Environmental Health Sciences [NIEHS]
National Toxicology Program [NTP]
U.S. Food and Drug Administration [FDA]
Estrogen receptor (ER), a member of the nuclear hormone receptor plays an important role in development, metabolic homeostasis and reproduction. Two subtypes of ER, ER-alpha and ER-beta, have similar expression patterns with some uniqueness in both types. Endocrine disrupting chemicals (EDCs) and their interactions with steroid hormone receptors like ER causes disruption of normal endocrine function. Therefore, it is important to understand the effect of environmental chemicals in ER signaling pathway. For identifying ER antagonists, VM7Luc4E2 cell line was used to screen against Tox21 compound libraries.
VM7Luc4E2 cell line (provided by Denison MS, University of California) endogenously express full-length ER-alpha and is stably transfected with a plasmid containing four estrogen responsive elements (ERE) upstream of a luciferase reporter gene. The current screening for identification of ER-alpha inhibitors against Tox21 compound libraries used lower concentration (0.1 nM) of 17beta-Estradiol as a stimulator. The cytotoxicity of the Tox21 compound libraries against VM7Luc4E2 cell line was tested by measuring live-cell protease activity using CellTiter-Fluor assay in the same wells.
Tox21 Assay Protocol Summary:
VM7Luc4E2 cells were cultured in phenol red free assay medium containing 10% charcoal stripped FBS for 5 days prior to the assay. The cells were dispensed at 4,000 cells/well in 4 uL of assay medium into white wall/solid-bottom 1536-well plates (Corning Life Sciences, Corning, NY) using a Multidrop Combi (ThermoFisher Scientific, Waltham, MA) dispenser. After the assay plates were incubated at 37C and 5% CO2 for 24 hr, 23 nL of compounds dissolved in DMSO, positive controls or DMSO only was transferred to the assay plates by a Pintool station (Kalypsys, San Diego, CA). The transfer of compounds was followed by the addition of 1 uL of 0.1 nM (final concentration) agonist (17beta-Estradiol)/assay medium using a Flying Reagent Dispenser (FRD, Aurora Discovery, San Diego, CA). The plates were incubated at 37C and 5% CO2 for 22 hr. For cytotoxicity assay, 1 uL of CellTiter-Fluor reagent (Promega Corporation, Madison, WI) was added to each well using the FRD and after 30 min incubation at 37C and 5% CO2, The fluorescence intensity was measured using ViewLux plate reader (PerkinElmer, Shelton, CT).

| SMILES | outcome |
| --- | --- |
| CN(N=O)C(N)=O | inactive |
| C(CCOCC1CO1)COCC1CO1 (stereo not given) | inactive |
| CC1(C)CON(Cc2ccccc2Cl)C1=O | inactive |
| C[C@@H]1CN(C2CCC(C#N)(c3ccc(F)cc3)CC2)CC[C@]1(C(=O)O)c1ccccc1 (stereo not given in full) | inactive |
| CCOP(=S)(Oc1cnc(C(C)(C)C)nc1)OC(C)C (stereo not given) | inactive |
| Clc1ccccc1N1CCNCC1 | inactive |
| CNC(=O)O/N=C(\C)SC | inactive |
| CSc1nc(N=[N+]=[N-])nc(NC(C)C)n1 | inactive |
| COC(=O)c1c(C(F)F)nc(C(F)(F)F)c(C2=NCCS2)c1CC(C)C | inactive |
| CCC(C)(C)c1cc(-n2nc3ccccc3n2)c(O)c(C(C)(C)CC)c1 | inactive |
| O=[N+]([O-])c1ccc(CBr)cc1 | inactive |
| C[C@]1(O)CC[C@H]2[C@@H]3CCC4=CC(=O)CC[C@]4(C)[C@@]3(F)[C@@H](O)C[C@@]21C | inactive |
| NC(=O)c1cc([N+](=O)[O-])cc([N+](=O)[O-])c1 | inactive |
| OC(c1ccccc1)(c1ccccc1)C1CCNCC1 | inactive |
| CCN(CC)CCOC(=O)C(C)(c1ccccc1)c1ccccc1 | inactive |
| O=C(Oc1ccc(Br)cc1)N1CCN2CCC1CC2 | inactive |
| N#CCBr | inactive |
| NC(=O)O | inactive |
| O=C(O)C(Br)CBr (stereo not given) | inactive |
| Cc1cnc[nH]1 | inactive |

| SMILES | outcome |
| --- | --- |
| CCOC(=O)C1(c2ccccc2)CCN(CCc2ccc(N)cc2)CC1 | inactive |
| COc1cc(OC)nc(NC(=O)NS(=O)(=O)c2ncccc2C(=O)N(C)C)n1 | inactive |
| BrCCCCCCBr | inactive |
| CNC(=O)Oc1cccc(C(C)C)c1 | inactive |
| O=C(NCO)NCO | inactive |
| COC(=O)c1ccccc1S(=O)(=O)NC(=O)N(C)c1nc(C)nc(OC)n1 | inactive |
| CC(=O)CC(c1ccc(Cl)cc1)c1c(O)c2ccccc2oc1=O (stereo not given) | inactive |
| CC(C)[N+](=O)[O-] | inactive |
| CCNc1nc(NC(C)C)nc(OC)n1 | inactive |
| COc1ccc(C(=O)N2CCCC2=O)cc1 | inactive |
| Fc1ccc(C2(Cn3cncn3)OC2c2ccccc2Cl)cc1 (stereo not given) | inactive |
| C=CC1CC=CCC1 (stereo not given) | inactive |
| CCCSC(=O)N(CCC)CCC | inactive |
| OCCBr | inactive |
| CCCCOC(=O)c1ccccc1N | inactive |
| CN/C(=N\[N+](=O)[O-])NCC1CCOC1 (stereo not given) | inactive |
| c1cc[c]([Hg][c]2ccccc2)cc1 | inactive |
| O=C(Nc1ccccc1)N(Cc1ccc(Cl)cc1)C1CCCC1 | inactive |
| N#CCCC#N | inactive |
| COP(=S)(OC)Oc1ccc(S(N)(=O)=O)cc1 | inactive |
